Values joined by “and” are separate entries in the source; they are usually repeats but may differ in a detail not shown here. Equal values may be shown once. Some compounds were tested as several samples or in several runs, with calls that do not always agree. Active and inactive are the calls of the source. Where a call stands in place of a potency, no number is given. The call rests on the fitted dose curve; in most records, active means well fitted inhibition curve with a large enough effect; inconclusive means small, poorly fitted or top-dose-only effect; inactive means no such curve, though single readings can be large or run the other way.
Assay: qHTS assay for measurement of the activity of small molecule inhibitors on Zika virus induced Caspase-3 activity in human astrocytoma cells (AID 1224859)
Conditions: SNB-19 ZIKV-induced caspase-3/7, luminescence, 6 h; series mostly up to 45.7 µM
Excerpt: National Center for Advancing Translational Sciences [NCATS]
Johns Hopkins University School of Medicine
Increase in the Caspase-3 activity indicates an activation of apoptosis cell death pathway caused by Zika virus infection in certain types of neuronal cells including human neural progenitor cells (hNPCs), astrocytes, and astrocytoma cell line (SNB-19). This cell-based caspase-3 activity assay measures the increased caspase-3 activity in the astrocytoma cell line (SNB-19) after a 6-hour Zika virus infection with a luminescence readout. A decrease in the luminescence signal in this assay by small molecule treatment indicates an inhibitory effect of that small molecule on the Zika virus induced caspase-3 activity that may correlate with its effect on reduction of Zika virus caused cell death.
The medium for SNB-19 cells is composed of RPMI 1640 (ATCC, Cat.# 30-2001), 10% fetal bovine serum (FBS) (GE healthcare Life Sciences, Cat.# SH30071.03), and 1% Pen/Strep (Gibco, Cat.# 15140-122). A Caspase-Glo 3/7 assay kit (catalog number G8092; Promega, Madison, WI) was used to detect caspase-3 activity induced by Zika virus infection in human cells. The reagent mixture was reconstituted as described in the protocol from the manufacturer. Polystyrene tissue culture treated and PDL coated white plates were obtained from Greiner Bio-One (Monroe, NC). Cells were seeded in 384- or 1536-well assay plates and cultured at 37 C with 5% CO2 for 16 to 20 hours. The typical cell seeding density in the 1536-well plate assay is 250 cells/well in 3ul medium for SNB-19 cells in tissue culture treated plates. Compounds were added to cells and incubated for one hour before addition of ZIKV solution to cells (2 FFU/cell). After incubation at 37 C with 5% CO2 for 6 hours, the reagent mixture of Caspase-Glo 3/7 assay kit was added to each well, followed by incubation at room temperature for 30 minutes. The luminescence intensity of the assay plates was measured using a ViewLux plate reader (PerkinElmer). Data were normalized by using the cell-containing wells without ZIKV as a negative control (0% induction of caspase 3/7 activity) and wells containing ZIKV infected cells (Caspase-3 activity induced) as a positive control (100% induction of caspase 3 activity). The percentage inhibitions of the increased Caspase-3 activity by small molecule inhibitors were then calculated.
Potency means the concentration at half of the fitted maximal effect.

| SMILES | Potency |
| --- | --- |
| CC(=O)Oc1ccccc1C(=O)O | inactive |
| CCCc1nn(C)c2c(=O)[nH]c(-c3cc(S(=O)(=O)N4CCN(C)CC4)ccc3OCC)nc12 | inactive |
| COc1ccccc1[C@H](c1cccc2ccccc12)[C@@](C)(C#N)C(=O)N1CCC(c2cccc(C(F)(F)F)c2)CC1 | inactive |
| N#CC[C@H](C1CCCC1)n1cc(-c2ncnc3[nH]ccc23)cn1 | inactive |
| O=C(Nc1ccc(F)c(C(F)(F)F)c1)Nc1nnc(-c2ccncc2)s1 | inactive |
| O=C1CCCC2=C1C(c1[nH]ncc1Cl)N=C(Nc1nc3ccccc3o1)N2 (stereo not given) | inactive |
| CCC(C)n1ncn(-c2ccc(N3CCN(c4ccc(OC[C@H]5CO[C@](Cn6cncn6)(c6ccc(Cl)cc6Cl)O5)cc4)CC3)cc2)c1=O (stereo not given in full) | inactive |
| Nc1cccc(S(=O)(=O)N2CCCN(S(=O)(=O)c3ccc4c(c3)OCCO4)CC2)c1 | inactive |
| COc1cc(Oc2ccnc3cc(OC)c(OC)cc23)ccc1NC(=O)NC(C)c1nccs1 (stereo not given) | inactive |
| Cc1cc(C=c2sc3nc4ccccc4n3c2=O)c(C)n1-c1ccccc1 | inactive |
| Cc1n[nH]c(C)c1Cc1sc2c(c1C(=O)N1C[C@H](O)CO1)c(=O)n(C)c(=O)n2CC(C)C | inactive |
| COc1ccc(CCN2CCN(CCCc3ccccc3)CC2)cc1OC | inactive |
| CCn1cc(C(=O)O)c(=O)c2cc(F)c(N3CCNC(C)C3)c(F)c21 (stereo not given) | inactive |
| CC[C@H](Nc1ncnc2nc[nH]c12)c1nc2cccc(F)c2c(=O)n1-c1ccccc1 | inactive |
| Fc1ccc(Cl)cc1-c1nc(Nc2ccncc2)c2nccnc2n1 | inactive |
| C1COC(NC(C2CC2)C2CC2)=N1 | inactive |
| Nc1nc2[nH]cc(CCc3ccc(C(=O)N[C@@H](CCC(=O)O)C(=O)O)cc3)c2c(=O)[nH]1 | inactive |
| NCCc1ccc(O)c(O)c1 | inactive |
| CN(C)c1ccc(Nc2nc(N)n(C(=O)c3c(F)cccc3F)n2)cc1 | inactive |
| CC(c1cc2ccccc2s1)N(O)C(N)=O (stereo not given) | inactive |

| SMILES | Potency |
| --- | --- |
| COCC(=O)NCC=Cc1ccc2ncnc(Nc3ccc(Oc4ccc(C)nc4)c(C)c3)c2c1 | inactive |
| Oc1ccc(C2CNCCc3c2cc(O)c(O)c3Cl)cc1 (stereo not given) | inactive |
| CNC[C@H](O)c1cccc(O)c1 | inactive |
| CCn1c(-c2nonc2N)nc2cnc(Oc3cccc(NC(=O)c4ccc(OCCN5CCOCC5)cc4)c3)cc21 | inactive |
| C[C@]1(c2nc3c(C(N)=O)cccc3[nH]2)CCCN1 | inactive |
| COCCNCCCn1c(C(=O)CF)c(-c2ccc(C)cc2)c2c(N)ncnc21 | inactive |
| Cc1oncc1C(=O)Nc1ccc(C(F)(F)F)cc1 | inactive and 2.64 µM (active) |
| Oc1cccc(-c2nc(N3CCOCC3)c3oc4ncccc4c3n2)c1 | inactive |
| Nc1ncnc2nc(-c3ccc(N4CCOCC4)nc3)cc(-c3cccc(Br)c3)c12 | inactive |
| CN(C)C(=O)c1ccc(S(=O)(=O)c2ccc(NC(=O)[C@@](C)(O)C(F)(F)F)c(Cl)c2)cc1 | inactive |
| COc1cc2nccc(Oc3ccc(NC(=O)NC4CC4)c(Cl)c3)c2cc1C(N)=O | inactive |
| CNCc1ccc(-c2[nH]c3cc(F)cc4c3c2CCNC4=O)cc1 | inactive |
| CC1(C)CNc2cc(NC(=O)c3cccnc3NCc3ccncc3)ccc21 | inactive |
| CS(=O)(=O)Oc1ccc2c(NC(N)=O)c(C(=O)c3ccc(Cl)cc3Cl)oc2c1 | inactive |
| NNCCc1ccccc1 | inactive |
| COc1ccccc1-c1cccc(-c2c(O)c3cc(C#N)c(Cl)cc3[nH]c2=O)c1 | inactive |
| O=c1ncn2nc(Sc3ccc(F)cc3F)ccc2c1-c1c(Cl)cccc1Cl | inactive |
| Cc1ccc(N(CC2=NCCN2)c2cccc(O)c2)cc1 | inactive |
| CC(C)(C)NCC(O)c1ccc(O)c(CO)c1 (stereo not given) | inactive |
| CCCn1c(=O)c2[nH]c(C34CC5CC3C[C@@H](C5)C4)nc2n(CCC)c1=O | inactive |

Reference: PubChem BioAssay (NCATS)
